# PubChem BioAssay (NCATS)
# Results filed as inconclusive are left out. Entries that show only a call come without a potency. Calls of active or inactive are those of the source. Calls come from the whole dose curve; as a rule, active = well fitted curve in the direction sought with a large enough effect; inconclusive = small, poorly fitted or top-dose-only effect, or another doubt; inactive = no such curve, though single readings can be large; an effect the other way counts as inactive or inconclusive.
# Columns and labels:
# [1] = Tertiary RLuc qRT-PCR qHTS assay for Zika virus inhibitors (AID 1347169); conditions: infected Vero cells, reporter luminescence, 48-72 h; series mostly up to 45.9 µM; note: nearly all actives have a fitted effect of over 55% in size; note: potency is the fitted concentration of half-maximal effect
# In short: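 Vero cells (1,000 per well) plated overnight at 37 degrees C, treated with compound in DMSO, then infected with recombinant ZIKV-RLuc (Cambodian) at MOI 1-2 for 48-72 hrs. Live-cell Renilla luciferase substrate added; luminescence read after 1-1.5 hrs.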
# [2] = OV-KATE Cancer Cell Toxicity qHTS against the NCATS CANVASS Library (AID 1347345); conditions: OV-KATE cells viability, CellTiter-Glo luminescence, 72 h; series mostly up to 38.3 µM
# In short: (§1)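 1000 cells/well seeded and rested 4 h at 37 °C before pin transfer of compounds in an 11-pnt series. Exposure 72 h at 37 °C/5% CO2; viability by CellTiter-Glo luminescence after 15 min at room temperature.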
# [3] = HPAF-II Cancer Cell Toxicity qHTS against the NCATS CANVASS Library (AID 1347346); conditions: HPAF-II viability, CellTiter-Glo ATP luminescence, 72 h; series mostly up to 38.3 µM; note: nearly all actives have a fitted effect of over 55% in size
# In short: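 First, HPAF-II cells are plated (1000 cells/well) and held 4 h at 37 degrees C. Next, compounds are pin-transferred as an 11-point series. After 72 h, CellTiter-Glo is added and luminescence measured.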
# [4] = UWB1.289 Cancer Cell Toxicity qHTS against the NCATS CANVASS Library (AID 1347347); conditions: UWB1.289 viability, CellTiter-Glo luminescence, 72 h; note: potency is the fitted concentration of half-maximal effect; nearly all actives have a fitted effect of over 60% in size
# In short: as §1
# [5] = OV-SAHO Cancer Cell Toxicity qHTS against the NCATS CANVASS Library (AID 1347348); conditions: OV-SAHO viability, CellTiter-Glo luminescence, 72 h; series mostly up to 38.3 µM; note: nearly all actives have a fitted effect of over 55% in size
# In short: as §1
# [6] = Panc-1005 Cancer Cell Toxicity qHTS against the NCATS CANVASS Library (AID 1347349); conditions: Panc-1005 viability, CellTiter-Glo luminescence, 72 h; series mostly up to 38.3 µM; note: nearly all actives have a fitted effect of over 60% in size; note: potency is the fitted concentration of half-maximal effect
# In short: as §1
# [7] = U-118MG Cancer Cell Toxicity qHTS against the NCATS CANVASS Library (AID 1347351); conditions: U-118MG viability, CellTiter-Glo luminescence, 72 h; series mostly up to 38.3 µM
# In short: as §1
# [8] = COV-362 Cancer Cell Toxicity qHTS against the NCATS CANVASS Library (AID 1347352); conditions: COV-362 viability, CellTiter-Glo luminescence, 72 h; series mostly up to 38.3 µM
# In short: (§2)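 First, 1000 cells go into each well and rest for 4 hours. Next, an 11-point dilution range is pinned in. Plates then incubate 72 hours before CellTiter-Glo addition and luminescence reading.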
# [9] = A2780 Cisplatin Sensitive Ovarian Cancer Cell Toxicity qHTS against the NCATS CANVASS Library (AID 1347353); conditions: A2780 ovarian cancer viability, ATPLite luminescence, 72 h; at 46.1 µM (top of the series); note: nearly all actives have a fitted effect of over 60% in size
# In short: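 Cells are plated at 750 per well and rest for 4 hours. Compounds are added across eleven concentrations, and incubated 72 hours before ATP is quantified by luminescence.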
# [10] = UWB1.289-WTBRCA1 Cancer Cell Toxicity qHTS against the NCATS CANVASS Library (AID 1347354); conditions: UWB1.289-WTBRCA1 viability, CellTiter-Glo luminescence, 72 h; series mostly up to 38.3 µM
# In short: as §2
# [11] = HEK-293 Cancer Cell Toxicity qHTS against the NCATS CANVASS Library (AID 1347355); conditions: HEK-293 viability, CellTiter-Glo luminescence, 72 h; at 46.1 µM (top of the series); note: nearly all actives have a fitted effect of over 65% in size
# In short: as §2
# [12] = HPAF-II 24hr Apoptosis Induction qHTS against the NCATS CANVASS Library (AID 1347356); conditions: HPAF-II caspase-3/7 Caspase-Glo luminescence; series mostly up to 46.1 µM
# In short: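 Cells seeded at 500 per well, then compounds pin-transferred in an 11-point concentration series. After 24 hours at 37 degrees C, Caspase-Glo 3/7 was added and luminescence measured following 15 min at room temperature.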
# [13] = HEK293 18hr Apoptosis Induction qHTS against the NCATS CANVASS Library (AID 1347357); conditions: HEK293 caspase-3/7 Caspase-Glo luminescence; series mostly up to 46.1 µM
# In short: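 HEK293 cells (500 per well, DMEM with 10% FBS) were treated with natural products, incubated 18 hours at 37 degrees C, then caspase-3/7 activity was read by Caspase-Glo luminescence after 15 min at room temperature.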
# [14] = HPAF-II 12hr Apoptosis Induction qHTS against the NCATS CANVASS Library (AID 1347358); conditions: HPAF-II caspase-3/7 Caspase-Glo luminescence; series mostly up to 46.1 µM
# In short: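 Cells plated at 500 per well are dosed with compound and incubated 12 hours at 37 degrees C. Caspase-Glo 3/7 reagent is added and, after 15 min at room temperature, luminescence proportional to caspase activity is measured.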
# [15] = HEK293 24hr Apoptosis Induction qHTS against the NCATS CANVASS Library (AID 1347359); conditions: HEK293 caspase-3/7 activation, Caspase-Glo luminescence; series mostly up to 46.1 µM
# In short: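 HEK293 cells, 500 per well, exposed to an 11-point compound series for 24 hours at 37 degrees C. Caspase 3/7 activity read by Caspase-Glo luminescence (DEVD substrate) after 15 min at room temperature.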
# [16] = HPAF-II 18hr Apoptosis Induction qHTS against the NCATS CANVASS Library (AID 1347360); conditions: HPAF-II caspase-3/7 luminescence; series mostly up to 46.1 µM
# In short: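 HPAF-II cells (500/well, DMEM + 10% FBS) were exposed to compounds for 18 hours at 37 degrees C. Caspase-3/7 activity was then read by Caspase-Glo 3/7 luminescence after 15 min at room temperature.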
# [17] = HEK293 12hr Apoptosis Induction qHTS against the NCATS CANVASS Library (AID 1347361); conditions: HEK293 caspase-3/7 Caspase-Glo luminescence; series mostly up to 46.1 µM
# In short: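 Read-out: Caspase-Glo 3/7 luminescence (DEVD substrate), 15 min RT. Preceded by 12 h compound exposure of HEK293, 500 cells/well, 11-pt qHTS titration; doxorubicin titration as control.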
# [18] = target: Luciferin 4-monooxygenase (Photinus pyralis) (UniProt P08659); assay: Firefly luciferase counterscreen qHTS: Assay Interference Panel against the NCATS CANVASS Library (AID 1347363); conditions: purified firefly luciferase, luminescence inhibition, 5 min; series mostly up to 57.5 µM
# In short: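 Purified P. pyralis luciferase (0.04 ug/mL, 4x reagent) added to Tris-acetate buffer with 0.013 mM D-luciferin, 0.013 mM ATP and 13.3 mM Mg-acetate; compounds preincubated 15 min, then luminescence read after 5 min, RT.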
# [19] = SW1088 Cancer Cell Toxicity qHTS against the NCATS CANVASS Library (AID 1347350); conditions: SW1088 viability, CellTiter-Glo luminescence, 72 h; note: potency is the fitted concentration of half-maximal effect; nearly all actives have a fitted effect of over 75% in size
# In short: as §1
# [20] = tested on: NAD(P)H diaphorase (Clostridium kluyveri); assay: Diaphorse counterscreen qHTS: Assay Interference Panel against the NCATS CANVASS Library (AID 1347362); conditions: Diaphorase enzyme, resazurin to resorufin fluorescence; series mostly up to 57.5 µM
# In short: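 Clostridium kluyveri diaphorase in PBS + 0.01% Tween-20 preincubated 15 min with compounds. Resazurin and NADH then added for 5 min at room temperature in the dark; resorufin fluorescence read (ex 525, em 598).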
# Sequence of Luciferin 4-monooxygenase (Photinus pyralis) (P08659 whole entry, looked up): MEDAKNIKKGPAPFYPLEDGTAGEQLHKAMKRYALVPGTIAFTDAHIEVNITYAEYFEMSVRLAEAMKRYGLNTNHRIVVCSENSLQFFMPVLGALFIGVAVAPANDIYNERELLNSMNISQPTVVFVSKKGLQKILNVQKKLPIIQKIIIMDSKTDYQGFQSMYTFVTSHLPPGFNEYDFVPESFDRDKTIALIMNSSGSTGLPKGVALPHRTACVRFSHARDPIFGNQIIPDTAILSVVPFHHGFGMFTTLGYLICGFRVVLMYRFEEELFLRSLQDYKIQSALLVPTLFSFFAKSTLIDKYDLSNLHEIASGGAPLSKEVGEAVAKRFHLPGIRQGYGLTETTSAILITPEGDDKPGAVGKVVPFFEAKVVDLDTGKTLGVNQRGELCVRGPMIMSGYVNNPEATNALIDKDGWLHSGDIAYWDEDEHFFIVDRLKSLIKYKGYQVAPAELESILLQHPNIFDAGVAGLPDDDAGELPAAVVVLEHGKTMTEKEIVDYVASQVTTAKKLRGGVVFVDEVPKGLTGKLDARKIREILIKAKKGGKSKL
structure (smiles),measurement,setting,value
CN(C)CC(=O)N1CCC(c2ccc(NC(=O)c3ncc(C#N)[nH]3)c(C3=CCCCC3)c2)CC1,Potency,[1],inactive
CCCCCCCCc1ccc(CCC(N)(CO)CO)cc1,Potency,[1],16.5 µM (active)
c1cc(N[C@@H]2CCNC2)nc(-c2cnc3ccc(-c4cn[nH]c4)cn23)c1,Potency,[1],inactive
O=c1c(O)c(-c2ccc(O)c(O)c2)oc2cc(O)ccc12,Potency,[1],inactive
same,outcome,[2],inactive
same,outcome,[3],inactive
same,Potency,[4],7.47 µM (active)
same,outcome,[5],inactive
same,Potency,[6],inactive
same,outcome,[7],inactive
same,outcome,[8],inactive
same,outcome,[9],inactive
same,outcome,[10],inactive
same,outcome,[11],inactive
same,outcome,[12],inactive
same,outcome,[13],inactive
same,outcome,[14],inactive
same,outcome,[15],inactive
same,outcome,[16],inactive
same,outcome,[17],inactive
same,outcome,[18],inactive
C=C(C)[C@@H]1CC[C@]2(C(=O)O)CC[C@]3(C)[C@H](CC[C@@H]4[C@@]5(C)CC[C@H](O)C(C)(C)[C@@H]5CC[C@]43C)[C@@H]12,Potency,[6],18.8 µM (active)
same,Potency,[19],4.73 µM (active)
same,outcome,[7],inactive
same,outcome,[12],inactive
same,outcome,[13],inactive
same,outcome,[14],inactive
same,outcome,[15],inactive
same,outcome,[16],inactive
same,outcome,[17],inactive
same,outcome,[20],inactive
same,outcome,[18],inactive
C[C@H]1COc2c(N3CCN(C)CC3)c(F)cc3c(=O)c(C(=O)O)cn1c23,Potency,[1],inactive
CC(C)c1cc(C(C)C)c(CC(=O)NS(=O)(=O)Oc2c(C(C)C)cccc2C(C)C)c(C(C)C)c1,Potency,[1],5.87 µM (active)
